Here are results for seven compounds from PubChem BioAssay AID488815 (Broad Institute, 2010).

Entries with a potency or affinity are not part of this list. Inconclusive results are not listed. Activity calls are given as the source filed them. No rule for the calls is given here.

The target in this test is CAAX prenyl protease 1 (Saccharomyces cerevisiae (strain ATCC 204508 / S288c)) (UniProt P47154). Kind of test: Ste24 protease inhibitors, dose response, biochemical, S. cerevisiae, plate reader, cherry-pick (AID 488815). The note with it: yeast Ste24 protease activity; series mostly up to 10 µM.
Chain of CAAX prenyl protease 1 (Saccharomyces cerevisiae (strain ATCC 204508 / S288c)) (P47154 whole entry, looked up): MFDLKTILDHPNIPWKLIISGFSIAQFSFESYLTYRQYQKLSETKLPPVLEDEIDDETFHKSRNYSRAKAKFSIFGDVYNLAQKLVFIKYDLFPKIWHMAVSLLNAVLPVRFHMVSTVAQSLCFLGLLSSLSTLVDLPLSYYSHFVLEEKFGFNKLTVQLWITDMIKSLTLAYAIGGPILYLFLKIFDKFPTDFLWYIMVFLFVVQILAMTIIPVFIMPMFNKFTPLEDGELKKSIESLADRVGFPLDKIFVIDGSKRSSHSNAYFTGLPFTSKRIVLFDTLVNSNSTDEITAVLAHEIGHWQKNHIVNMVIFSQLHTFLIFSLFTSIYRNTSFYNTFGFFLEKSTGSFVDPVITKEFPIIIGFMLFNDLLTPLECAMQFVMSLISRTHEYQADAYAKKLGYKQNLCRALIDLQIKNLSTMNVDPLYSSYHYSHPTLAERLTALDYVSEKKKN

In the case of `C=CCn1c(O)c(C(CC)=Nc2ccc(N(CC)CC)cc2)c(=O)[nH]c1=O`, the compound was called inactive. Under `CN1CCN(c2ccc([N+](=O)[O-])c(Sc3nncn3C)c2)CC1` stands “inactive”. As for `Cc1ccnc(-n2c(-c3ccco3)nc3ccccc3c2=O)c1`, the call was inactive. Under `c1ccc(CCCN2CCN(CCOC(c3ccccc3)c3ccccc3)CC2)cc1` stands “inactive”. Then `O=[N+]([O-])c1ccc(C[n+]2c(-c3ccccc3)cc(-c3ccccc3)cc2-c2ccccc2)cc1`, with “inactive”; and `CC(C)OCCCNC(=O)c1c(N)n(CC2CCCO2)c2nc3ccccc3nc12` (configuration not stated), with “inactive”; and `CCOC(=O)[C@@H]1[C@H]2COc3ccc(Br)cc3[C@@H]2N2C(=O)N(c3cccc(C)c3)C(=O)[C@]12C`, with “inactive”.
